Compound activity as filed in PubChem.
In the library only some 1.3% were active in any assay of this set; here they are far more common.
BJeLR lethal: kills HRASV12-expressing BJeLR cells; BJeLR (HRASV12) viability, CellTiter-Glo ATP luminescence, 48 h; inhibition, % (no concentration beside the values); 300,000 compounds, 0.17% hits; in the data active means inhibition above about 50%; inconclusive means no clear call, values can overlap the other calls
PrP UTR inh: suppresses PrP 5' UTR mRNA reporter expression; cell-based PrP 5' UTR mRNA reporter, plate reader; inhibition, % (concentration not given with the values); 340,000 compounds, 0.35% hits; AID 488862; in the data active means inhibition above about 52%; further: 0 = median of the neutral control wells
FadD28 binding: blocks FadD28 binding to the bisubstrate probe; 360,000 compounds, 0.22% hits; inhibition, % at 12.5 µM; fluorescence polarization; AID 588549; in the data active means inhibition above about 8.5%, passing the limit was not always enough; inconclusive means no clear call, values can overlap the other calls
RecA intein inh: inhibitors of M. tuberculosis RecA intein splicing. P9WHJ3. cell-free RecA intein splicing, fluorescence. inhibition, % (no concentration beside the values). 290,000 compounds, 0.75% hits. AID 2221; in the data active means inhibition above about 30%; inconclusive means no clear call, values can overlap the other calls;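 further: 0% = vehicle wells and 100% = reference inhibitor control wells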
Mtb UGM inh: inhibitors of M. tuberculosis UDP-galactopyranose mutase; P9WIQ1; purified UGM, fluorescence polarization probe displacement; inhibition, % at 10 µM; 320,000 compounds, 0.06% hits; in the data active means inhibition above about 10%, passing the limit was not always enough; inconclusive means no clear call, values can overlap the other calls
Target sequence (P9WIQ1 whole entry, looked up): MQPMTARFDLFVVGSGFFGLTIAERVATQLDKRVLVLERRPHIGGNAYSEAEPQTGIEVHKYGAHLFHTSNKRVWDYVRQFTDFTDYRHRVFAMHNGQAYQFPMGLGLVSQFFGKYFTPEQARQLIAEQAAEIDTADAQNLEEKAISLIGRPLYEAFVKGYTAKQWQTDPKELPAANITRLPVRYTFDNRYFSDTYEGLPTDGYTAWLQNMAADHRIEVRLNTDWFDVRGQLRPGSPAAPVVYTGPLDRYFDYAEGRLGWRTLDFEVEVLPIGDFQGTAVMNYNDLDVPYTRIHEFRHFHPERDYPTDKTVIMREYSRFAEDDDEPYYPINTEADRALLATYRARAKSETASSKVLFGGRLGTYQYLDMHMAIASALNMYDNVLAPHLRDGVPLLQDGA
Rv3671c inh: inhibits the M. tuberculosis serine protease Rv3671c | P9WHR9 | inhibition, % at 5.96 µM | 320,000 compounds, 0.048% hits | AID 2606; in the data active means inhibition above about 38%;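 further: extracellular domain of Rv3671c used as enzyme; 0% = enzyme with DMSO and 100% = no enzyme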
Active calls of the source: *.

Screening O=C(COC(=O)c1ccc2c(c1Cl)C(=O)c1ccccc1C2=O)NC1CC1 returned BJeLR lethal 0, PrP UTR inh -22, FadD28 binding 0, RecA intein inh 41*, Mtb UGM inh -2 and Rv3671c inh -16.
Screening CC(=O)c1ccccc1OCCOCCOCCOc1ccccc1C(C)=O returned BJeLR lethal 55*, PrP UTR inh 7, FadD28 binding 2, RecA intein inh -2, Mtb UGM inh 0 and Rv3671c inh 7.
`CC1CCN(S(=O)(=O)c2ccc3c(c2)C(Cl)(Cl)C(=O)N3)CC1` gave FadD28 binding 1.
CC1=C(C#N)C(=O)NC(=O)/C1=C\c1ccc(-c2ccc(C)cc2[N+](=O)[O-])o1 was read as BJeLR lethal -1, PrP UTR inh -30, FadD28 binding 4 and RecA intein inh 8.
COc1ccc(N2C(=O)NC(=O)/C(=C\c3ccc([N+](=O)[O-])s3)C2=O)cc1 was read as BJeLR lethal -1, PrP UTR inh -5, FadD28 binding 36*, RecA intein inh 8, Mtb UGM inh -1 and Rv3671c inh -35.
Screening O=C(CCCN1C(=O)/C(=C\c2cccs2)SC1=S)Nc1cccc(C(=O)O)c1 returned BJeLR lethal -2, PrP UTR inh 7, FadD28 binding 0, RecA intein inh 3, Mtb UGM inh 6 and Rv3671c inh 2.
Screening CN(C(=O)c1ccc2c(Cl)c3c(nc2c1)CCC3)c1ccccc1 returned BJeLR lethal -11, PrP UTR inh -32, FadD28 binding -2, RecA intein inh 0, Mtb UGM inh -3 and Rv3671c inh -6.
`COC(=O)c1ccc(-c2noc(CN3CCCC(CNC(C)=O)C3)n2)cc1` (configuration not stated) gave BJeLR lethal -1, PrP UTR inh 58*, FadD28 binding 0, RecA intein inh 1, Mtb UGM inh -1 and Rv3671c inh 1.
Cc1onc(-c2ccccc2Cl)c1C(=O)N1CCN(S(=O)(=O)c2ccc(F)c(F)c2)CC1 was read as BJeLR lethal 6, PrP UTR inh -15, FadD28 binding 1, RecA intein inh 1, Mtb UGM inh 0 and Rv3671c inh -13.
`O=c1c2ccccc2nc2n1CCS2(=O)=O` gave BJeLR lethal 17, PrP UTR inh -6, FadD28 binding -4, RecA intein inh 39*, Mtb UGM inh 3 and Rv3671c inh 4.
`O=Cc1cc2ccccc2nc1SCc1ccc(Cl)c(Cl)c1` gave BJeLR lethal 55*, PrP UTR inh 51, FadD28 binding -6, RecA intein inh 3, Mtb UGM inh -2 and Rv3671c inh -3.
Screening COc1ccc(-c2[nH]n(-c3ccc([N+](=O)[O-])cc3)c(=O)c2C=NCc2ccc(F)cc2)cc1 returned BJeLR lethal -7, PrP UTR inh -36, FadD28 binding -1, RecA intein inh -1, Mtb UGM inh 0 and Rv3671c inh 6.
For CC(=O)NC1(C)CCC2CC1C(C)=NC2(C)C (configuration not stated) the results were FadD28 binding -4.
`O=C(O)C1Nc2ccc(Br)cc2C2C=CCC12` (configuration not stated) gave BJeLR lethal -9, PrP UTR inh 43, FadD28 binding 27*, RecA intein inh 0, Mtb UGM inh 5 and Rv3671c inh 16.
Screening CC(=O)Nc1ccc(NC(=O)c2c(C)nn(-c3ccccc3)c2Cl)cc1C returned BJeLR lethal -8, PrP UTR inh -19, FadD28 binding -5, RecA intein inh -1, Mtb UGM inh 2 and Rv3671c inh -2.
CCOc1ccccc1NC1=C(Cl)C(=O)N(c2ccc(OC)cc2)C1=O was read as BJeLR lethal 5, PrP UTR inh -4, FadD28 binding 0, RecA intein inh -2, Mtb UGM inh -4 and Rv3671c inh 0.
For COc1ccccc1CNC(=O)Nc1nnc([C@H]2C[C@H](O)[C@@H](CO)O2)s1 the results were FadD28 binding -3.
O=C(Nc1c(-c2ccc(Cl)cc2)[nH][nH]c1=O)c1ccc(Br)cc1 was read as FadD28 binding -2.
For CC(C)(C)c1nnc(N/N=C/c2cc(Br)ccc2O)n(N)c1=O the results were BJeLR lethal 85*, PrP UTR inh 39, FadD28 binding -3, RecA intein inh 12, Mtb UGM inh 0 and Rv3671c inh 6.
CC(C)Sc1nsc2nc(=O)c(/C=C3\C=Nc4ccccc43)c(N)n12 was read as BJeLR lethal -7, PrP UTR inh -11, FadD28 binding 19*, RecA intein inh -2, Mtb UGM inh 1 and Rv3671c inh -51.
`O=C(CCCN1C(=O)/C(=C\c2cccs2)SC1=S)Nc1ccc(O)cc1` gave BJeLR lethal 1, PrP UTR inh -14, RecA intein inh 67*, Mtb UGM inh 0 and Rv3671c inh -3.
O=C1NC(=O)N(Cc2ccc(F)cc2)C(=O)/C1=C\c1ccc([N+](=O)[O-])s1 was read as BJeLR lethal 25, PrP UTR inh -20, FadD28 binding 28*, RecA intein inh 10, Mtb UGM inh 1 and Rv3671c inh -97.
`COc1ccc(/C=N/N(Cc2ccccc2)c2ccccc2)cc1O` gave BJeLR lethal -11, PrP UTR inh -15, FadD28 binding 12*, RecA intein inh 1, Mtb UGM inh 2 and Rv3671c inh 0.
Screening Cc1ccc(CC(C)(O)CC(C)(O)Cc2ccc(C)cc2)cc1 (configuration not stated) returned FadD28 binding 0.
CC(C)NC(=O)N(C)C[C@@H]1Oc2ccc(NC(=O)CCN3CCOCC3)cc2CC(=O)N([C@@H](C)CO)C[C@@H]1C was read as PrP UTR inh -13, FadD28 binding 1, Mtb UGM inh 6 and Rv3671c inh -4.
CC1(C(=O)NCc2ccco2)CCN1C(=O)C1(c2ccccc2)CC1 (configuration not stated) was read as FadD28 binding 0.
CC1=NNC(=O)C1Cc1ccc(F)cc1 (configuration not stated) was read as BJeLR lethal -3, PrP UTR inh -15, FadD28 binding -1, RecA intein inh 97*, Mtb UGM inh -1 and Rv3671c inh 3.
N#C/C(=C/c1ccc(-c2ccc(S(N)(=O)=O)cc2)o1)c1nc2ccccc2s1 was read as PrP UTR inh -77, FadD28 binding 20*, Mtb UGM inh 4 and Rv3671c inh -59.
COc1ccc(S(=O)(=O)N(C)C[C@H]2Oc3ccc(NC(=O)Nc4ccc(C(F)(F)F)cc4)cc3C(=O)N([C@H](C)CO)C[C@@H]2C)cc1 was read as PrP UTR inh -16, FadD28 binding -2, Mtb UGM inh 2 and Rv3671c inh -231.
Screening NC(=O)C(CCc1nc2ccccc2[nH]1)NS(=O)(=O)c1ccccc1 (configuration not stated) returned FadD28 binding -2.
`Nc1ccc(-c2c3ccc(=O)cc-3oc3cc(O)ccc23)cc1C(=O)O` gave BJeLR lethal 2, PrP UTR inh -18, FadD28 binding 7, RecA intein inh -32, Mtb UGM inh 45* and Rv3671c inh 9.
Cc1cc2nc3c(=O)[nH]c(=S)[nH]c3nc2cc1NC(=O)C(F)(F)F was read as BJeLR lethal -2, PrP UTR inh -8, FadD28 binding 1, RecA intein inh -73, Mtb UGM inh 19* and Rv3671c inh 21.
For N#C/C(=C\c1coc2ccccc2c1=O)C(N)=S the results were BJeLR lethal 2, PrP UTR inh -20, FadD28 binding -1, RecA intein inh 0, Mtb UGM inh 0 and Rv3671c inh 4.
